Records with an inconclusive call do not appear. Calls of active or inactive are those of the source. The call rests on the fitted dose curve.
Biological target: Peroxisome proliferator-activated receptor gamma (Homo sapiens) (UniProt P37231)
Assay: qHTS assay to identify small molecule antagonists of the peroxisome proliferator-activated receptor gamma (PPARg) signaling pathway (AID 743191); further: nearly all actives have a fitted effect of over 30% in size
Conditions: HEK293H PPARg-UAS-bla, beta-lactamase ratio, antagonist, 17 h; series mostly up to 62.6 µM; ratio activity, negative = inhibition: at the top concentration
Text: U.S. Tox21 Program National Center for Advancing Translational Sciences [NCATS] NIH Chemical Genomics Center [NCGC] U.S. Environmental Protection Agency [EPA] National Institutes of Environmental Health Sciences [NIEHS] National Toxicology Program [NTP] U.S. Food and Drug Administration [FDA] Tox21 Assay Overview: The peroxisome proliferator-activated receptors (PPARs) are lipid-activated transcription factors of the nuclear receptor superfamily with three distinct subtypes namely PPAR alpha, PPAR delta (also called PPAR beta) and PPAR gamma (PPARg). All these subtypes heterodimerize with Retinoid X receptor (RXR) and these heterodimers regulate transcription of various genes. PPAR-gamma receptor (glitazone receptor) is involved in the regulation of glucose and lipid metabolism. To identify the compounds that inhibit PPAR-gamma signaling, GeneBLAzer PPAR gamma UAS-bla HEK293H cell line (Invitrogen, Carlsbad, CA, USA) containing a beta-lactamase reporter gene under control of an Upstream Activator Sequence (UAS) was used to screen the Tox21 compound library.
Tox21 Assay Protocol Summary: PPARg-bla cells were dispensed at 3000 cells/6uL/well in 1536-well black wall/clear bottom plates using a Multidrop Combi (Thermo Fisher Scientific, Waltham, MA) dispenser. After the assay plates were incubated at 37C and 5% CO2 for 5 h, 23 nL of compounds dissolved in DMSO, positive controls or DMSO only was transferred to the assay plate by a Pintool station (Kalypsys, San Diego, CA). The assay plates were incubated at 37C for 17 h. After 1 uL of LiveBLAzerTM B/G FRET substrate was added using a Bioraptr Flying Reagent Dispenser (FRD) workstation (Beckman Coulter, Indianapolis, IN, USA), the plates were incubated at room temperature for 1 h, and fluorescence intensity was measured by an Envision plate reader (PerkinElmer, Shelton, CT).
On the % scale 0 is the no-effect control and ±100 the full control effect.

Chain of Peroxisome proliferator-activated receptor gamma (Homo sapiens) (P37231 whole entry, looked up): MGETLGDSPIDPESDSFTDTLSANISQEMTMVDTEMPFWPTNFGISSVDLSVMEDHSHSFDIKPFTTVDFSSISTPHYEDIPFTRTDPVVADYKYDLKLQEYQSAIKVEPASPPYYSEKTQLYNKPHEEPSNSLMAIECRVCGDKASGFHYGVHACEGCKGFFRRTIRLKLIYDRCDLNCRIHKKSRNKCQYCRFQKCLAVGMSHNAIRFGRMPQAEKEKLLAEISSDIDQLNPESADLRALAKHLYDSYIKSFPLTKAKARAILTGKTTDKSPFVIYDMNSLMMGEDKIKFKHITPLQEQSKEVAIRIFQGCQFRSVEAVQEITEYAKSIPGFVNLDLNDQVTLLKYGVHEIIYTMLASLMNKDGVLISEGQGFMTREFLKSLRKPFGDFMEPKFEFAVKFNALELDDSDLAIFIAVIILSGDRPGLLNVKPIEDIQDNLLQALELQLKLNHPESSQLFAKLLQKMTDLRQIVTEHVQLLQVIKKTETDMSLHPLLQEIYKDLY

Row | SMILES | ratio activity, negative = inhibition
1 | C=CC(=O)N1CCOCC1 | 0.439% (inactive)
2 | CCC(C)(C)C1CCC(OC)CC1 (stereo not given) | 1.69% (inactive)
3 | CC(C)(C)N(CCO)CCO | 10.7% [at 81.1 µM] (inactive)
4 | C=C(C)C(=O)OCCC(C)OC(=O)C(=C)C (stereo not given) | 0.833% (inactive)
5 | Nc1[nH]c(=O)ncc1F | 2.01% (inactive)
6 | OCCN1C[C@H](O)[C@@H](O)[C@H](O)[C@H]1CO | 4.32% (inactive)
7 | OC1OC[C@@H](O)[C@H](O)[C@H]1O (stereo not given in full) | 4.86% (inactive)
8 | CCN1CCN(c2cc3c(cc2F)c(=O)c(C(=O)O)cn3C2CC2)CC1 | 4.89% (inactive)
9 | C=CCOc1nc(OCC=C)nc(OCC=C)n1 | -0.535% (inactive)
10 | NC(N)=NS(=O)(=O)c1ccc(N)cc1 | 5.45% (inactive)
11 | CC(CCO)CCCC(C)(C)O (stereo not given) | 7.08% (inactive)
12 | CC(C)=CC(=O)O | 0.145% (inactive)
13 | CC(C)(O)Cc1ccccc1 | 3.1% (inactive)
14 | NC(=O)CCCCC1CCSS1 (stereo not given) | 4.67% (inactive)
15 | CCCCN(CCO)CCO | -8.27% (inactive)
16 | CC(C)COC(=O)c1ccccc1O | 6% (inactive)
17 | CC(C)(O)C(=O)c1ccc(OCCO)cc1 | -10.3% (inactive)
18 | CC(=O)c1ccc(C)cc1 | 15.5% (inactive)
19 | CSc1nc(NC2CC2)nc(NC(C)(C)C)n1 | -16.2% (inactive)
20 | O=C(O)c1ccc[n+]([O-])c1 | 0.461% (inactive)

Row | SMILES | ratio activity, negative = inhibition
21 | CCc1cc(S(=O)(=O)O)c2cc(C(C)C)cccc1-2 | 1.62% (inactive)
22 | c1ccc2cnncc2c1 | -25.7% (inactive)
23 | Oc1cc(O)c2c(c1)O[C@H](c1ccc(O)c(O)c1)[C@H](O)C2 | -0.977% (inactive)
24 | COc1cccc(OC)c1 | 22.2% (inactive)
25 | CCCCCCCCCCC1CO1 (stereo not given) | 16.9% (inactive)
26 | C1=C\CC/C=C\CC/C=C\CC/1 | -9.86% (inactive)
27 | O=C(O)C(O)[C@H](O)[C@@H](O)[C@H](O)[C@H](O)CO (stereo not given in full) | 15.9% [at 81.1 µM] (inactive)
28 | COC(=O)C1=C(C)NC(C)=C(C(=O)OCC(C)=O)C1c1ccccc1[N+](=O)[O-] (stereo not given) | 10.6% (inactive)
29 | CC(C)c1cccc(C(C)C)c1N | 12.4% (inactive)
30 | CCCCCOC(=O)Nc1nc(=O)n([C@@H]2O[C@H](C)[C@@H](O)[C@H]2O)cc1F | 3.18% (inactive)
31 | CN1[C@@H]2CC[C@H]1CC(NC(=O)n1c(=O)[nH]c3ccccc31)C2 (stereo not given in full) | 2.77% (inactive)
32 | CC(C=O)Cc1ccc(C(C)C)cc1 (stereo not given) | 8.2% (inactive)
33 | Cc1c(C)n(CCN(C)C)c2ccc(C(=O)OCCN(C)C)cc12 | -14.3% (inactive)
34 | NC(=O)c1c(Cl)cccc1Cl | 6.5% (inactive)
35 | CCCCOCC(C)OCC(C)O (stereo not given) | -12.4% [at 81.1 µM] (inactive)
36 | CN(C)CCn1nnnc1SCC1=C(C(=O)O)N2C(=O)[C@@H](NC(=O)Cc3csc(N)n3)[C@H]2SC1 | 6.11% (inactive)
37 | O=S(=O)(O)c1ccccc1O | 5.17% (inactive)
38 | CSc1ccc(C=O)cc1 | 7.29% (inactive)
39 | NC(=O)Nc1nc2ccccc2[nH]1 | 1.6% (inactive)
40 | CC1=CC(C)C(C=O)C(C)C1 (stereo not given) | 9.62% (inactive)

Reference: PubChem BioAssay (Tox21)
